# Measured values taken from paper PMC4336329 (PLoS ONE, 2015).
# Hit rate of the full screen: of about 310,000 compounds, about 2,200 (0.71%) showed an effect of 50% or more. Effects have a minus sign here. Shown is part of a subset that was picked to be rich in strong results.
# Target: human ether-à-go-go-related gene (hERG) potassium channel (human, UniProt Q12809)
# Experiment: primary screen, population patch clamp on CHO cells stably expressing hERG; higher = less effect of the substance
# Sequence of human ether-à-go-go-related gene (hERG) potassium channel (Q12809 whole entry, looked up): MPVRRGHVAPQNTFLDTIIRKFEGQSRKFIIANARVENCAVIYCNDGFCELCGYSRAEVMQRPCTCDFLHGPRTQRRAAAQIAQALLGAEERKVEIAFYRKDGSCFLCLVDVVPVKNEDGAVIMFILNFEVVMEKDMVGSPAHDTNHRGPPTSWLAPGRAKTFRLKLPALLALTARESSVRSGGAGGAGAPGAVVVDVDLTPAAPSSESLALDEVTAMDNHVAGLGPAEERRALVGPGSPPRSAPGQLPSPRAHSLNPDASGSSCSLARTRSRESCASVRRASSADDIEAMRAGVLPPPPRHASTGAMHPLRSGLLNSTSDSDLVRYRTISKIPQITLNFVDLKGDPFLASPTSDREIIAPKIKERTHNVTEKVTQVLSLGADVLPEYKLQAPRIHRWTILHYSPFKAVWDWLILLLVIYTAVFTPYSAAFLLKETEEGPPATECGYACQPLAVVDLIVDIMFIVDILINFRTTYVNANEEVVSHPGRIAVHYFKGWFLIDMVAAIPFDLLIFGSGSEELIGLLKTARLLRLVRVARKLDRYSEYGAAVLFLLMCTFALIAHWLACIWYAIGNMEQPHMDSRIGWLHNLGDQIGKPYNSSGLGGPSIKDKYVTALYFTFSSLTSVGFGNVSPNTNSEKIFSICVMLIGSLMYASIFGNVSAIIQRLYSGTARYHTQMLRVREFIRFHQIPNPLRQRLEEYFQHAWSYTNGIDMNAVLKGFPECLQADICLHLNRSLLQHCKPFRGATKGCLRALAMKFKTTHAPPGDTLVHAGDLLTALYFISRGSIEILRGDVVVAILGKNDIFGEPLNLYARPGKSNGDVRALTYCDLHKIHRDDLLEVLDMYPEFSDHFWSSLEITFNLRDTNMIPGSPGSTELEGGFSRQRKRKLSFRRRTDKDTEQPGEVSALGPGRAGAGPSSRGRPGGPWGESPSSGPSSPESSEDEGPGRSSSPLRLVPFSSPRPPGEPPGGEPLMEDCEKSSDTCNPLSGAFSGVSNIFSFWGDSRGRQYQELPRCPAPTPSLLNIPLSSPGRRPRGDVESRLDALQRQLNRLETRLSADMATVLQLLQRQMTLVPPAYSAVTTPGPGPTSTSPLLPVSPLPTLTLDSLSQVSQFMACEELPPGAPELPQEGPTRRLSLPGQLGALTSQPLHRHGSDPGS
row,SMILES,"hERG current change (%, negative = inhibition) at 1uM [%]"
1,Cc1nc2c(C(=O)N3CCCC3)cnn2c(C)c1Cc1c(F)cccc1Cl,-11.4
2,c1ccc(CSc2nnc3ccc(-c4ccncc4)nn23)cc1,-12
3,O=C(CN1CCN(C(=O)c2ccccc2)CC1)Nc1ccc(Cl)cc1F,-54.8
4,COc1ccc(CCN(C)C2CCCN(S(=O)(=O)c3ccccc3F)C2)cc1OC (stereo not drawn),-45.9
5,CCCN1CCN(CCCNC(=O)c2cc3c(s2)-c2c(C)cccc2OC3)CC1,-67.5
6,Cc1sc2ncnc(NCCN3CCOCC3)c2c1C.O=C(O)C(=O)O,9.44
7,CSCCC1NC(=O)N(CC(=O)Nc2cc(C)on2)C1=O (stereo not drawn),9.03
8,CCOC(=O)Cn1cnc2c(nnn2-c2cccc(OC)c2)c1=O,17
9,CCOc1cc(C#N)ccc1OCC(=O)N1CCN(C(=O)c2cccs2)CC1,-16.1
10,S=C(N/N=C/c1ccco1)NC1CC2CCC1C2 (stereo not drawn),8.84
11,CCCCc1cc2c(s1)CCCC/C2=N/O,2.41
12,O=C(c1ccc2c(c1)OCO2)C1CCCN(Cc2cn[nH]c2-c2cccc(F)c2)C1 (stereo not drawn),-42.7
13,COc1ccc(C(=O)N2CCN(c3ccccn3)CC2)cc1,6.53
14,COCCCNC(=O)CC(C)c1ccccc1 (stereo not drawn),8.27
15,CCCn1ncc(CN2CCC(n3nccc3NC(=O)c3ccccc3Cl)CC2)c1C,-47.6
16,N=c1c(S(=O)(=O)c2ccc(Cl)cc2)cc2c(=O)n3ccccc3nc2n1Cc1cccnc1,7.26
17,CCN(CC)CCN1C(=O)Cn2c(C)c(C)c3cccc1c32.O=C(O)C(O)C(O)C(=O)O,-56.1
18,Cn1c(CCN2CCN(c3ccccn3)CC2)nc2cc(NC(=O)COc3ccccc3)ccc21,-67
19,Cn1c(OCc2ccco2)nc2c1c(=O)n(Cc1ccc(Cl)c(Cl)c1)c(=O)n2C,6.62
20,Cc1ccccc1Nc1nc(N)nc(CN2CCN(Cc3ccc4c(c3)OCO4)CC2)n1,-45.4
21,O=C(COC(=O)C1CCCCC1)Nc1ccccc1OC(F)F,12.3
22,Cc1ccc(NC(=O)CSc2ccccc2NC(=O)c2cccc(Cl)c2)cc1Cl,0.293
23,CCCCN(CCCC)CCCNC(=O)C12CN(Cc3ccccc3)CC1C(c1cccc([N+](=O)[O-])c1)=NO2 (stereo not drawn),-53.1
24,CCOc1ccc(NC(=O)COc2ccc(C(=O)NCCc3ccccc3)cc2)cc1,3.64
